# Screening results: PubChem BioAssay, National Center for Advancing Translational Sciences (NCATS)
# BAZ2B inh: inhibitors of human BAZ2B bromodomain. hit rate 4.4% among 360,000. AlphaScreen BAZ2B-H3K14Ac peptide displacement. Potency, µM (top dose mostly 114 µM), for the others: top-dose activity change, negative = inhibition, most hits filed as inhibitors; further: potency means the concentration at half of the fitted maximal effect; on the % scale 0 is the no-effect control and ±100 the full control effect; nearly all actives have a fitted effect of over 60% in size
#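 Multi-concentration screen (max 110 uM) measuring displacement of acetylated histone H3 peptide from BAZ2B by AlphaScreen, using 50 nM protein, 50 nM peptide and 10 ug/mL streptavidin donor plus Ni-chelate acceptor beads.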
# G9a block: inhibitors of human histone lysine methyltransferase G9a | Q96KQ7 | G9a H3K9 monomethylation, AlphaScreen, 2 h | Potency, µM (doses to about 102 µM), for the others: top-dose activity, negative = inhibition, most hits filed as inhibitors | hit rate 8.8% among 350,000 | AID 504332; further: potency means the concentration at half of the fitted maximal effect; on the % scale 0 is the no-effect control and ±100 the full control effect; nearly all actives have a fitted effect of over 75% in size
# Target sequence (Q96KQ7 913-1193 limits assumed): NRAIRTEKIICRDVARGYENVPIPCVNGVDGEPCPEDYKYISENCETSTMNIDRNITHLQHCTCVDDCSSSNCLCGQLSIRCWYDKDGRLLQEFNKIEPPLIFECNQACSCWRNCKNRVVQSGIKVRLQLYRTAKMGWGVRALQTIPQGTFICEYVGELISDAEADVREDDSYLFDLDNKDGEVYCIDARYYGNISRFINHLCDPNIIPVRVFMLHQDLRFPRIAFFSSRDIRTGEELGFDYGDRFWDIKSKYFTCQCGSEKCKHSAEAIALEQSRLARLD
#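 Step 1: enzyme (final 20 nM) with compound, 15 min RT. Step 2: substrate peptide 500 nM and SAM 20 uM, 2 h RT. Step 3: anti-H3K9me1 antibody and AlphaScreen beads, 10 min, then plate read.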
# CtBP-E1A inh: inhibitors of CtBP/E1A interaction; AlphaScreen GST-E1A/His-CtBP binding, 1536-well; hits give low values; activity change, % (test concentration not listed); hit rate 0.49% among 340,000; AID 651724; in the data active means activity change below about -65%; inconclusive means mostly about -30% to -63%; further: on the % scale 0 is the no-effect control and ±100 the full control effect
#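 Steps: dispense buffer (Tris pH 8.0, NaCl 300 mM, TCEP 1 mM, BSA, Tween 20); add 5X protein mix (GST-E1A, His-CtBP, 125 nM each); pin 23 nL compound; 2 h at 37 °C, dark; add 5X beads (50 ug/mL); 1 h; read.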
# HP1b binding inh: blocks HP1-beta chromodomain binding to methylated histone tails; Potency, µM (top dose mostly 114 µM), inactives show at the top dose activity change, negative = inhibition, most hits filed as inhibitors; hit rate 0.56% among 390,000; AlphaScreen HP1-beta / biotin-H3K9me3 peptide binding; P83916; further: potency means the concentration at half of the fitted maximal effect; nearly all actives have a fitted effect of over 70% in size
# Target sequence (P83916 whole entry, looked up): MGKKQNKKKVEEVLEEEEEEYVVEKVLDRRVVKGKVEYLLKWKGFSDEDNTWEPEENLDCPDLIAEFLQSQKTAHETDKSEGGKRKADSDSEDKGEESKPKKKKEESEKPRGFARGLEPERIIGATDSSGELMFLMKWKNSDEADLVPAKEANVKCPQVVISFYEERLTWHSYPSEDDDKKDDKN
#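 Compound inhibition of the preformed complex between 50 nM HP1-beta and 50 nM biotinylated H3K9me3 peptide was read by AlphaScreen. Buffer was PBS pH 7.4 with 0.01% Tween-20. Incubations ran 30 min at room temperature, with 10 ug/mL donor/acceptor beads.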
# JMJD2A Tudor: JMJD2A Tudor domain (human) inhibition. O75164. AlphaScreen JMJD2A-Tudor / H3K4me3 peptide binding. hit rate 4.4% among 390,000. AID 504339. Potency, µM (titrated, usually from 114 µM), for the others: at the top dose activity change, negative = inhibition, most hits filed as inhibitors; further: potency means the concentration at half of the fitted maximal effect; on the % scale 0 is the no-effect control and ±100 the full control effect; nearly all actives have a fitted effect of over 50% in size
# Six1-Eya2 blk: blocks human Six1 binding to Eya2 | Q15475+O00167 | AlphaScreen GST-Six1/His-Eya2 binding, biochemical; hits give low values | activity change, % (concentration not given with the values) | hit rate 0.56% among 360,000 | AID 651725; in the data active means activity change below about -65%; inconclusive means mostly about -30% to -63%; further: on the % scale 0 is the no-effect control and ±100 the full control effect
#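 Six1/Eya2 binding was read as AlphaScreen signal after compounds were pinned into GST-Six1 plus His-tagged Eya2 (5X stock 250/500 nM) in pH 8.0 Tris/NaCl/TCEP buffer, beads added, then incubated 1 h, 37 C, dark.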
# An asterisk follows results filed as active; ? = inconclusive; . = no result given; ! = not confirmed by another sample; [ ] = remark or other dose. This is a sample that favours compounds with a hit; in the whole collection about 10% have one here. Unless noted, the call rests on the fitted dose curve; in most records, active means well fitted inhibition curve with a large enough effect; inconclusive means small, poorly fitted or top-dose-only effect; inactive means no such curve, though single readings can be large or run the other way.
SMILES,BAZ2B inh,G9a block,CtBP-E1A inh,HP1b binding inh,JMJD2A Tudor,Six1-Eya2 blk
CCCCn1c(O)c(C(C)=Nc2ccc(C(=O)O)cc2)c(=O)[nH]c1=O,?,44.7µM*,2.9,20.9%,?,2.2
O=C(O)[C@@H]1CCN1,.,-2.0%[59 µM],.,.,.,.
CN1CC[C@@]2(CCCN(C(=O)Oc3ccccc3)C2)C1,.,-3.3%[12.7 µM],.,.,.,.
CCOc1ccc2nc(N=Nc3c(O)[nH]c(=S)[nH]c3=O)sc2c1,22.4µM*,35.5µM*,4.7,?,?,-0.2
CC(=NCc1ccco1)c1c(O)n(-c2ccccc2C)c(=O)[nH]c1=O,-5.5%,.,-11.7,14.1%,-13.0%,-5.3
CCCCC/C=C\C/C=C\C/C=C\C/C=C\CCCC(=O)NCc1ccoc1,.,14.1µM*,.,.,.,.
CC(N=Cc1c(O)[nH]c(=O)[nH]c1=O)c1ccccc1 (centres undefined),-1.3%,5.62µM*,0.4,9.2%,-18.0%,9.6
Clc1ccc(C(c2ccc(Cl)cc2)n2cc[n+](CC(OCc3ccc(Cl)cc3Cl)c3ccc(Cl)cc3Cl)c2)cc1 (centres undefined),-37.7%,17.8µM*!,-7.8,0.3%,50.1µM*,2.0
O=C(O)/C=C/CO,.,22.0%[59 µM],.,.,.,.
CC(=O)Nc1ccc(C=C2C(=O)NC(=O)NC2=O)cc1,.,.,-23.5,40.1%,-9.0%,14.6
CCCCCCn1c(O)c(C=Nc2c(C)n(C)n(-c3ccccc3)c2=O)c(=O)[nH]c1=O,-32.3%,-22.1%[12.7 µM],1.5,17.7%,2.0%,-5.2
COC(C/C=C/C=C/CC/C=C\CC(C)/C=C\C(=C/C(=O)O)CC(=O)O)/C(C)=C\C=C(/C)C(=O)O (centres undefined),.,27.3%[59 µM],.,.,.,.
C=CCN(CC(=O)c1sc(C(=O)OCC)nc1C)c1cccc(Br)c1,.,.,-5.1,-2.1%,?,-8.6
NNCc1ccccc1,.,-50.9%[2.33 µM],2.9,-28.1%,20µM*,10.3
CC(C)(C)c1ccc(-c2n[nH]c(=S)n2CCCN2CCOCC2)cc1,-32.7%,6.31µM*,-3.6,4.0%,10µM*,3.2
Cc1cccc(N2C(=O)NC(=O)/C(=C\c3ccc(N4CCOCC4)cc3)C2=O)c1,-13.0%,?,6.4,?,-4.9%,-0.3
O=C(c1ccccc1Cl)N1CCC(c2nc3ccccc3s2)CC1,-17.8%,10.3%[59 µM],.,43.3%,-7.6%,.
CSc1ncc(/C=C2/C(=O)NC(=O)N(C3CCCCC3)C2=O)cn1,?,?,11.0,-19.8%,?,3.5
CC(C)(C)OC(=O)c1ncn2c1[C@@H]1CCCN1C(=O)c1c(Br)cccc1-2,.,11.1%[12.7 µM],.,.,.,.
O=C(O)c1ccccc1-c1c2cc(Br)c(=O)cc-2oc2[c]([Hg])c(O)c(Br)cc12,.,0.891µM*,.,.,.,.
CC[C@@]1(C(=O)OC)N[C@H](CN(C)C(=O)Nc2ccc(F)cc2)[C@@H]2C(=O)N(Cc3ccccc3)C(=O)[C@@H]21,.,.,-0.7,65.0%,-18.0%,3.1
COc1ccc(N2CCN(c3ncnc4c3nc3n4CCCCC3)CC2)cc1,?,11.2µM*,.,-13.4%,?,.
CN1CCN(Cc2ccc(N)cc2)CC1,-2.4%,23.6%[0.501 µM],7.1,36.9%,5.8%,-0.6
Cc1cc(C)cc(N2C(=O)NC(=O)/C(=C\c3cccn3-c3ccccc3)C2=O)c1,-18.5%,?,5.6,17.6%,-15.4%,9.4
C[C@]12C/C(=C/O)C(=O)C[C@@H]1CC[C@@H]1[C@@H]2CC[C@@]2(C)[C@H]1CC[C@]2(C)O,.,17.8µM*,.,.,.,.
SMILES,BAZ2B inh,G9a block,CtBP-E1A inh,HP1b binding inh,JMJD2A Tudor,Six1-Eya2 blk
O=C1c2ccccc2C(=O)c2ccccc21,.,-0.4%[59 µM],.,.,.,.
CCCCn1c(O)c(C(C)=NCCN2CCCCC2)c(=O)[nH]c1=O,-2.2%,28.2µM*,-3.8,16.3%,-20.0%,-1.4
CN1CCN(Cc2cc(C(C)(C)C)c(O)c(C(C)(C)C)c2)CC1,?,8.91µM*,3.0,?,2.24µM*,-0.7
C[N+](C)(C)CCCCCCCCCC[N+](C)(C)C,-0.5%,19.8%[59 µM],-0.7,51.2%,-2.2%,0.0
CCOC(C(=O)OCCC[N+](C)(CC)CC)(c1ccccc1)c1ccccc1,-19.8%,-4.5%[59 µM],-4.3,15.5%,-3.9%,-0.2
COc1ccc(CN2C(=O)CC(=O)NC2=O)cc1,0.0%,-14.7%,3.3,27.5%,-4.6%,0.9
CN(c1ccccc1N(C)S(=O)(=O)c1ccccc1)S(=O)(=O)c1ccccc1,.,.,5.1,57.1%,-15.0%,1.5
Cc1[nH]c(=S)c(C#N)c2c1CCCC2,?,1.78µM*,-1.8,39.3%,20µM*,-0.7
CCCCn1c(O)c(/C=N/N2CCCCC2c2cccnc2)c(=O)[nH]c1=S (centres undefined),-6.5%,8.91µM*,0.0,30.3%,-8.3%,-2.9
COc1cc(/C=C2/SC(=S)N(Cc3ccccc3)C2=O)ccc1OCC(=O)O,56.2µM*,5.2%[0.501 µM],-17.0,-12.2%,?,-18.1
Cc1ccc(-n2ncc(C(=O)N3CCN(c4ccc(Cl)cc4)CC3)c2C2CCN(C(=O)OC(C)(C)C)CC2)c(C)c1,-21.8%[57.1 µM],?,.,-2.6%,?,.
CCOc1nc(NC(C)C)nc(N2CC3CC(C2)c2cccc(=O)n2C3)n1 (centres undefined),11.3%,-27.9%,.,?,20µM*,6.0
O=C1Nc2ccccc2C1Cc1nc2ccccc2c(=O)n1-c1ccccc1 (centres undefined),79.4µM*,-34.6%,-5.9,0.2%,-19.9%[11.4 µM],1.1
C[C@]12CCC3C(CC[C@H]4C[C@H](O)CC[C@]34C)[C@@H]1CC[C@@H]2C(=O)CO (some centres undefined),.,31.2%[59 µM],.,.,.,.
CN1C(=O)C(=Cc2ccc(Sc3ccccc3)o2)C(=O)N(C)C1=O,-29.0%,8.91µM*,3.8,27.4%,-3.7%,4.5
O=S(c1ccccc1)c1ccccc1,.,.,-14.4,42.1%,-4.8%,3.7
CCN(CCCl)c1cc(CN(C)C)cc(NC(=O)c2ccc(C(=O)Nc3cc(CN(C)C)cc(N(CC)CCCl)c3)cc2)c1,.,.,-5.7,10µM*,12.6µM*,?
O=c1cccc2n1CC1CC2CN(Cc2c(F)cccc2Cl)C1 (centres undefined),?,44.7µM*,15.8,13.4%,56.2µM*,-2.1
CNC(=O)COC(=O)c1ccc(-c2nc3ccccc3s2)s1,3.3%,?,7.4,10.5%,-2.8%,10.2
COc1ccc(N2C(=O)/C(=C/c3cccs3)C(=O)NC2=S)cc1,-38.5%,7.08µM*,-6.1,-16.7%,35.5µM*,-2.0
CCN(CC)c1ccc(C=C2C(=O)NC(=S)NC2=O)cc1,50.1µM*,7.94µM*,.,?,44.7µM*,3.6
CC[C@H]1CN(C)C[C@@]2(C(=O)OC)Cc3c([nH]c4ccccc34)C(=O)C[C@@H]12,.,.,5.3,27.1%,-7.5%,10.3
